# Results published in the supplement of paper PMC8728848.
# About 410 targets per protein were measured; listed, in parts, are those with the strongest signals and a random draw of the rest.
# B1: Gal 8 (Mus musculus), Q9JL15 (protein)
# chain: MGGSHHHHHHGMASMLSLNNLQNIIYNPIIPYVGTITEQLKPGSLIVIRGHVPKDSERFQVDFQLGNSLKPRADVAFHFNPRFKRSSCIVCNTLTQEKWGWEEITYDMPFRKEKSFEIVFMVLKNKFQVAVNGRHVLLYAHRISPEQIDTVGIYGKVNIHSIGFRFSSASALPHTLGDLQSMETSALGLTQINRENIQKPGKLQLSLPFEARLNASMGPGRTVVIKGEVNTNARSFNVDLVAGKTRDIALHLNPRLNVKAFVRNSFLQDAWGEEERNITCFPFSSGMYFEMIIYCDVREFKVAINGVHSLEYKHRFKDLSSIDTLSVDGDIRLLDVRSW
# Key:
# Test in all cases: glycan array binding signal (z-score within array); higher = stronger binding
# Conditions in all cases: glycan notation: IUPAC condensed, linker removed
# [1] = molecular target: Gal(b1-4)GlcNAc(b1-3)Gal(b1-4)GlcNAc(b1-3)Gal(b1-4)GlcNAc(b1-3)Gal(b1-4)GlcNAc(b1-2)[Gal(b1-4)GlcNAc(b1-3)Gal(b1-4)GlcNAc(b1-3)Gal(b1-4)GlcNAc(b1-3)Gal(b1-4)GlcNAc(b1-6)]Man(a1-6)[Gal(b1-4)GlcNAc(b1-3)Gal(b1-4)GlcNAc(b1-3)Gal(b1-4)GlcNAc(b1-3)Gal(b1-4)GlcNAc(b1-2)Man(a1-3)]Man(b1-4)GlcNAc(b1-4)[Fuc(a1-6)]GlcNAc
# Method in brief: (§1)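 Glycan array data came from 3228 arrays in the Consortium for Functional Glycomics database, and only arrays with an available protein sequence were kept. Glycan names were put into IUPAC-condensed notation, and columns mapping to the same glycan were averaged. The binding signal is a within-array Z-score, averaged across arrays of one protein sequence run at different concentrations or buffers and across linkers. A negative Z-score can be read as non-binding.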
# [2] = molecular target: Gal(b1-4)GlcNAc(b1-3)Gal(b1-4)GlcNAc(b1-3)Gal(b1-4)GlcNAc(b1-3)Gal(b1-4)GlcNAc(b1-3)Gal(b1-4)GlcNAc(b1-2)Man(a1-3)[Gal(b1-4)GlcNAc(b1-3)Gal(b1-4)GlcNAc(b1-3)Gal(b1-4)GlcNAc(b1-3)Gal(b1-4)GlcNAc(b1-3)Gal(b1-4)GlcNAc(b1-2)Man(a1-6)]Man(b1-4)GlcNAc(b1-4)GlcNAc
# Method in brief: as §1
# [3] = molecular target: Gal(b1-4)GlcNAc(b1-3)Gal(b1-4)GlcNAc(b1-3)Gal(b1-4)GlcNAc(b1-3)Gal(b1-4)GlcNAc(b1-3)Gal(b1-4)GlcNAc(b1-2)Man(a1-3)[Gal(b1-4)GlcNAc(b1-3)Gal(b1-4)GlcNAc(b1-3)Gal(b1-4)GlcNAc(b1-3)Gal(b1-4)GlcNAc(b1-3)Gal(b1-4)GlcNAc(b1-2)Man(a1-6)]Man(b1-4)GlcNAc(b1-4)[Fuc(a1-6)]GlcNAc
# Method in brief: as §1
# [4] = molecular target: Gal(b1-4)GlcNAc(b1-3)Gal(b1-4)GlcNAc(b1-3)Gal(b1-4)GlcNAc(b1-3)Gal(b1-4)GlcNAc(b1-3)Gal(b1-4)GlcNAc(b1-3)Gal(b1-4)GlcNAc(b1-2)Man(a1-3)[Gal(b1-4)GlcNAc(b1-3)Gal(b1-4)GlcNAc(b1-3)Gal(b1-4)GlcNAc(b1-3)Gal(b1-4)GlcNAc(b1-3)Gal(b1-4)GlcNAc(b1-3)Gal(b1-4)GlcNAc(b1-2)Man(a1-6)]Man(b1-4)GlcNAc(b1-4)GlcNAc
# Method in brief: as §1
# [5] = molecular target: Gal(b1-4)GlcNAc(b1-3)Gal(b1-4)GlcNAc(b1-3)[Gal(b1-4)GlcNAc(b1-3)Gal(b1-4)GlcNAc(b1-6)]GalNAc
# Method in brief: as §1
# [6] = molecular target: Gal(b1-4)GlcNAc(b1-6)GalNAc
# Method in brief: as §1
# Gal3S(b1-4)Glc6S = molecular target: Gal3S(b1-4)Glc6S
# Method in brief: as §1
# [7] = molecular target: Gal3S(b1-4)[Fuc(a1-3)]Glc6S
# Method in brief: as §1
# Gal6S(b1-4)Glc = molecular target: Gal6S(b1-4)Glc
# Method in brief: as §1
# [8] = molecular target: GalNAc(b1-4)GlcNAc(b1-2)Man(a1-3)[GalNAc(b1-4)GlcNAc(b1-2)Man(a1-6)]Man(b1-4)GlcNAc(b1-4)GlcNAc
# Method in brief: as §1
# [9] = molecular target: GlcNAc(b1-3)Gal(b1-4)GlcNAc
# Method in brief: as §1
# [10] = molecular target: GlcNAc(b1-3)Gal(b1-4)GlcNAc(b1-3)Gal(b1-4)GlcNAc
# Method in brief: as §1
# [11] = molecular target: GlcNAc(b1-3)Gal(b1-4)GlcNAc(b1-3)Gal(b1-4)GlcNAc(b1-3)Gal(b1-4)GlcNAc(b1-3)Gal(b1-4)GlcNAc(b1-2)Man(a1-3)[GlcNAc(b1-3)Gal(b1-4)GlcNAc(b1-3)Gal(b1-4)GlcNAc(b1-3)Gal(b1-4)GlcNAc(b1-3)Gal(b1-4)GlcNAc(b1-2)Man(a1-6)]Man(b1-4)GlcNAc(b1-4)[Fuc(a1-6)]GlcNAc
# Method in brief: as §1
# [12] = molecular target: GlcNAc(b1-3)Gal(b1-4)GlcNAc(b1-3)Gal(b1-4)GlcNAc(b1-3)GalNAc
# Method in brief: as §1
# [13] = molecular target: GlcNAc(b1-4)GlcNAc(b1-4)GlcNAc(b1-4)GlcNAc(b1-4)GlcNAc
# Method in brief: as §1
# Man(a1-6)Man = molecular target: Man(a1-6)Man
# Method in brief: as §1
# [14] = molecular target: Neu5Ac(a2-3)Gal(b1-3)GlcNAc(b1-2)Man(a1-3)[Neu5Ac(a2-3)Gal(b1-3)GlcNAc(b1-2)Man(a1-6)]Man(b1-4)GlcNAc(b1-4)GlcNAc
# Method in brief: as §1
# [15] = molecular target: Neu5Ac(a2-3)Gal(b1-4)GlcNAc
# Method in brief: as §1
# [16] = molecular target: Neu5Ac(a2-3)Gal(b1-4)GlcNAc(b1-3)Gal(b1-4)[Fuc(a1-3)]GlcNAc
# Method in brief: as §1
# [17] = molecular target: Neu5Ac(a2-3)Gal(b1-4)GlcNAc(b1-3)GalNAc
# Method in brief: as §1
# Neu5Ac(a2-6)Gal = molecular target: Neu5Ac(a2-6)Gal
# Method in brief: as §1
# [18] = molecular target: Neu5Ac(a2-6)Gal(b1-4)GlcNAc(b1-2)Man
# Method in brief: as §1
# [19] = molecular target: Neu5Ac(a2-6)Gal(b1-4)GlcNAc(b1-2)[Neu5Ac(a2-6)Gal(b1-4)GlcNAc(b1-4)]Man(a1-3)[GlcNAc(b1-4)][Neu5Ac(a2-6)Gal(b1-4)GlcNAc(b1-2)[Neu5Ac(a2-6)Gal(b1-4)GlcNAc(b1-6)]Man(a1-6)]Man(b1-4)GlcNAc(b1-4)GlcNAc
# Method in brief: as §1
# [20] = molecular target: Neu5Ac(a2-6)GlcNAc(b1-4)GlcNAc(b1-4)GlcNAc
# Method in brief: as §1
# [21] = molecular target: Neu5Ac(a2-8)Neu5Ac(a2-3)Gal(b1-3)GalNAc(b1-4)[Neu5Ac(a2-3)]Gal(b1-4)Glc
# Method in brief: as §1
# [22] = molecular target: Neu5Ac(a2-8)Neu5Ac(a2-8)Neu5Ac(a2-3)[Gal(b1-3)GalNAc(b1-4)]Gal(b1-4)Glc
# Method in brief: as §1
# [23] = molecular target: Neu5Gc(a2-3)Gal(b1-3)[Fuc(a1-4)]GlcNAc
# Method in brief: as §1
binder,measurement,setting,value
B1,glycan array binding signal (z-score),[1],2.76
same,glycan array binding signal (z-score),[2],3.48
same,glycan array binding signal (z-score),[3],3.61
same,glycan array binding signal (z-score),[4],3.5
same,glycan array binding signal (z-score),[5],-0.063
same,glycan array binding signal (z-score),[6],-0.214
same,glycan array binding signal (z-score),Gal3S(b1-4)Glc6S,0.566
same,glycan array binding signal (z-score),[7],-0.498
same,glycan array binding signal (z-score),Gal6S(b1-4)Glc,-0.532
same,glycan array binding signal (z-score),[8],-0.195
same,glycan array binding signal (z-score),[9],-0.163
same,glycan array binding signal (z-score),[10],1.11
same,glycan array binding signal (z-score),[11],3.01
same,glycan array binding signal (z-score),[12],0.651
same,glycan array binding signal (z-score),[13],-0.54
same,glycan array binding signal (z-score),Man(a1-6)Man,-0.51
same,glycan array binding signal (z-score),[14],-0.466
same,glycan array binding signal (z-score),[15],-0.517
same,glycan array binding signal (z-score),[16],-0.215
same,glycan array binding signal (z-score),[17],-0.525
same,glycan array binding signal (z-score),Neu5Ac(a2-6)Gal,-0.511
same,glycan array binding signal (z-score),[18],-0.548
same,glycan array binding signal (z-score),[19],-0.602
same,glycan array binding signal (z-score),[20],-0.545
same,glycan array binding signal (z-score),[21],0.316
same,glycan array binding signal (z-score),[22],-0.539
same,glycan array binding signal (z-score),[23],-0.514
